# PubChem BioAssay (Tox21)
# Values without a mark were called inactive. Records with an inconclusive call do not appear. Entries that show only a call come without a potency. The source made the active and inactive calls. Unless noted, calls follow the shape of the dose curve; as a rule, active = well fitted curve in the direction sought with a large enough effect in the repeat runs; inconclusive = weak or mixed curves; inactive = no such curve, though single readings can be large; an effect the other way counts as inactive or inconclusive.
# What was measured:
# [1] = qHTS assay to identify small molecule agonists of the progesterone receptor (PR) signaling pathway - cell viability counter screen (AID 1346799; calls by dose curve; also: nearly all actives have a fitted effect of over 45% in size)
# How it was run: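 Using the same plates as the PR reporter screen, HEK293T PR-UAS-bla cells received compounds for 16 hr at 37C and were then lysed with CellTiter-Glo; luminescence was read 30 min later at room temperature.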
# [2] = qHTS assay to identify small molecule antagonists of the TGF-beta/Smad signaling pathway - cell viability counter screen (AID 1346824); also: nearly all actives have a fitted effect of over 50% in size
# How it was run: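 SBE-bla HEK 293T cells, incubated overnight, then compound plus 0.25 ng/mL TGF-beta1 (stock added) for 5 hr at 37 C. Viability was read in the same wells by CellTiter-Glo luminescence after 30 min at room temperature.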
# [3] = qHTS assay to identify small molecule agonists of the TGF-beta/Smad signaling pathway - cell viability counter screen (AID 1346829); also: top concentration of the series differs between compounds; nearly all actives have a fitted effect of over 45% in size
# How it was run: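 SBE-bla HEK 293T cells plated overnight, compound exposure 5 hr at 37 C. Viability read in the same wells by CellTiter-Glo luminescence after 30 min at room temperature, following the beta-lactamase read.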
# [4] = qHTS assay to identify small molecule agonists of the TGF-beta/Smad signaling pathway (AID 1346859; active = well fitted activation curve with a large enough effect in the signal ratio in the repeat runs, not every such curve was filed as active; the % refers to the signal ratio; also: series mostly up to about 77 µM)
# How it was run: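 Beta-lactamase reporter activity downstream of Smad binding elements was measured in stably transfected HEK 293T cells; compounds were incubated for 5 hr, substrate for 2 hr at room temperature.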
# [5] = target: Thyrotropin-releasing hormone receptor (Homo sapiens) (UniProt P34981); assay: qHTS assay to identify small molecule antagonists of the thyrotropin-releasing hormone receptor (TRHR) signaling pathway (AID 1346877; active = well fitted inhibition curve with a large enough effect in the repeat runs, not every such curve was filed as active; also: series mostly up to about 51 µM)
# How it was run: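 TRHR-expressing HEK293 cells were seeded, cultured 18 h at 37 °C, then loaded with calcium dye for 2 h. Compounds were pre-incubated 5 min at room temperature before 1 nM TRH (final) was added, and kinetic fluorescence was recorded for 3 min.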
# [6] = target: Thyrotropin-releasing hormone receptor (Homo sapiens) (UniProt P34981); assay: qHTS assay to identify small molecule agonists of the thyrotropin-releasing hormone receptor (TRHR) signaling pathway (AID 1346891; calls by dose curve; also: series mostly up to about 58 µM)
# How it was run: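 Overnight-plated (18 h, 37 °C, 5% CO2) TRHR-Hek293 cells; 2 h calcium dye at 37 °C; compound in DMSO; 3-min kinetic fluorescence read.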
# [7] = Human pregnane X receptor (PXR) small molecule agonists, qHTS cell viability counter screen (AID 1346977); also: nearly all actives have a fitted effect of over 50% in size
# How it was run: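 After a 5hr pre-incubation, PXR-Luc HepG2 cells received compounds plus positive control in DMSO and were kept 24hr at 37C. Cell viability was quantified by fluorescence from CellTiter-Fluor added for the final hour.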
# [8] = Caspase-3/7 induction in HepG2 cells by small molecules, qHTS assay (AID 1346978); also: nearly all actives have a fitted effect of over 15% in size
# How it was run: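 Wild-type HepG2 cells, 2,000/well, settled 5 hr at 37 C and 5% CO2, then compound-treated for 17 hr; caspase-3/7 activity read by luminescent Caspase-Glo 3/7 after 30 min at room temperature.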
# [9] = Caspase-3/7 induction in CHO-K1 cells by small molecules, qHTS cell viability counter screen (AID 1346979); also: nearly all actives have a fitted effect of over 35% in size
# How it was run: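 Multiplexed with Caspase-Glo 3/7 in CHO-K1 cells, this counter screen added CellTiter-Fluor after 16hr of compound exposure and recorded fluorescence 1hr later.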
# [10] = Caspase-3/7 induction in CHO-K1 cells by small molecules, qHTS assay (AID 1346980); also: nearly all actives have a fitted effect of over 15% in size
# How it was run: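 Wild-type CHO-K1 cells exposed to compounds for 17hr at 37 C, 5% CO2. Caspase-3/7 activity then measured by Caspase-Glo 3/7 luminescence after 30min at room temperature.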
# [11] = Caspase-3/7 induction in HepG2 cells by small molecules, qHTS cell viability counter screen (AID 1346981); also: series mostly up to about 92 µM; nearly all actives have a fitted effect of over 30% in size
# How it was run: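 Wild-type HepG2 cells (2,000/well) were allowed to settle for 5 hr at 37 C, 5% CO2, then dosed with compounds in DMSO by pin transfer. After 16 hr at 37 C, CellTiter-Fluor was added and fluorescence read 1 hr later.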
# [12] = target: Nuclear receptor subfamily 1 group I member 2 (Homo sapiens) (UniProt O75469); assay: Human pregnane X receptor (PXR) small molecule agonists, qHTS assay (AID 1346982); also: nearly all actives have a fitted effect of over 35% in size; also: potency is read from the fitted curve at half-maximal effect
# How it was run: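 PXR-Luc HepG2 cells (CYP3A4 promoter-driven luciferase) were seeded in medium with 5% charcoal-stripped FBS, left 5 hr at 37 C, then exposed to compounds in DMSO for 24 hr. Luminescence was read after ONE-Glo addition.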
# [13] = target: Cytochrome P450 2D6 (Homo sapiens) (UniProt P10635); assay: Cytochrome P450 Family 2 Subfamily D Member 6 (CYP2D6) small molecule antagonists: luciferase reporter qHTS assay (AID 1671196); also: series mostly up to about 120 µM; nearly all actives have a fitted effect of over 50% in size
# How it was run: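 CYP2D6 enzyme–substrate mix was held with compound for 10 min at room temperature, then NADPH regeneration solution was added and the reaction ran 1 h at room temperature. Luciferin product was detected by luminescence after 20 min with detection reagent.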
# [14] = target: Cytochrome P450 2C19 (Homo sapiens) (UniProt P33261); assay: Cytochrome P450 Family 2 Subfamily C Member 19 (CYP2C19) small molecule antagonists: luciferase reporter qHTS assay (AID 1671197); also: nearly all actives have a fitted effect of over 65% in size; also: potency is read from the fitted curve at half-maximal effect; as to activity change, negative = inhibition: series mostly up to about 120 µM
# How it was run: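 P450-Glo CYP2C19 system: enzyme-substrate mix with compound 10 min at room temperature, then NADPH regeneration solution, 1 h at 37C. Proluciferin-to-luciferin conversion detected by luminescence after 20 min with detection reagent; ketoconazole as positive control.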
# [15] = target: Cytochrome P450 2C9 (Homo sapiens) (UniProt P11712); assay: Cytochrome P450 Family 2 Subfamily C Member 9 (CYP2C9) small molecule antagonists: luciferase reporter qHTS assay (AID 1671198); also: nearly all actives have a fitted effect of over 50% in size; also: potency is read from the fitted curve at half-maximal effect; as to activity change, negative = inhibition: series mostly up to about 120 µM
# How it was run: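 P450-Glo proluciferin substrate with CYP2C9 enzyme; 10 min RT preincubation, then NADPH regeneration 1 h at 37C; luciferin detection reagent 20 min RT, luminescence in relative luminescence units.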
# [16] = target: Cytochrome P450 1A2 (Homo sapiens) (UniProt P05177); assay: Cytochrome P450 Family 1 Subfamily A Member 2 (CYP1A2) small molecule antagonists: luciferase reporter qHTS assay (AID 1671199); also: nearly all actives have a fitted effect of over 50% in size; also: potency is read from the fitted curve at half-maximal effect; as to activity change, negative = inhibition: series mostly up to about 120 µM
# How it was run: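 Human CYP1A2 activity measured with a P450-Glo proluciferin substrate; compounds in DMSO preincubated 10 min at room temperature with enzyme-substrate mix, then NADPH regeneration system added for 1 h. Luciferin detection reagent, 20 min, luminescence read.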
# [17] = target: Voltage-gated inwardly rectifying potassium channel KCNH2 (Homo sapiens) (UniProt Q12809); assay: Human Ether-a-go-go-Related Gene (hERG) channel small molecule antagonists: fluorescence cell-based qHTS assay (AID 1671200)
# How it was run: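 Cell line hERG-U2OS; dye FluxOR II, 1 h RT dark; Tl+ stimulus; ex 480/em 540 nm, read each second for 2 min.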
# Sequence of Thyrotropin-releasing hormone receptor (Homo sapiens) (P34981 whole entry, looked up): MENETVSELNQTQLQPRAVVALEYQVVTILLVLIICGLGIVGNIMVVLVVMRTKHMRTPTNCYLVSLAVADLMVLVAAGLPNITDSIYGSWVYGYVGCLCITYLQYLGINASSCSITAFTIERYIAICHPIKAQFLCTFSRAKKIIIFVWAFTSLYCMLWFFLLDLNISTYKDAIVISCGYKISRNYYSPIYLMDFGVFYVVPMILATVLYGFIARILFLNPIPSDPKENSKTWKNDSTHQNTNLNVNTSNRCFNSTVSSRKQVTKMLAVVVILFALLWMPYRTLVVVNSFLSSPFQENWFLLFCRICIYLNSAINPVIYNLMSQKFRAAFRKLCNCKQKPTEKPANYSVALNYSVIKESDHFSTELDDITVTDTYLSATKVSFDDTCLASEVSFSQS
# Sequence of Cytochrome P450 2C9 (Homo sapiens) (P11712 whole entry, looked up): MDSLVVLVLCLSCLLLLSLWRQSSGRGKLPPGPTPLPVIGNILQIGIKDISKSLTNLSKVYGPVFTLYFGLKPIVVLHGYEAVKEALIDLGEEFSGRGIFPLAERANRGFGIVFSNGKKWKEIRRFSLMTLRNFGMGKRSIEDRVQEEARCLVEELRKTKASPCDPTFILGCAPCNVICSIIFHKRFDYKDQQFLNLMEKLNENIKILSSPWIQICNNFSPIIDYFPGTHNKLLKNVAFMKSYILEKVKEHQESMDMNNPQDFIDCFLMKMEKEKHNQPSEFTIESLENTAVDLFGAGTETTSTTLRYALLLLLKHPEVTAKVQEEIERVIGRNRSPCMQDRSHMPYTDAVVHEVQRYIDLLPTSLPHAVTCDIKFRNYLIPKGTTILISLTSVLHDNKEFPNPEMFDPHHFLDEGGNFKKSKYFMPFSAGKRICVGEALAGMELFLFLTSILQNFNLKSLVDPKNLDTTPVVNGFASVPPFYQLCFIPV
# Sequence of Cytochrome P450 2C19 (Homo sapiens) (P33261 whole entry, looked up): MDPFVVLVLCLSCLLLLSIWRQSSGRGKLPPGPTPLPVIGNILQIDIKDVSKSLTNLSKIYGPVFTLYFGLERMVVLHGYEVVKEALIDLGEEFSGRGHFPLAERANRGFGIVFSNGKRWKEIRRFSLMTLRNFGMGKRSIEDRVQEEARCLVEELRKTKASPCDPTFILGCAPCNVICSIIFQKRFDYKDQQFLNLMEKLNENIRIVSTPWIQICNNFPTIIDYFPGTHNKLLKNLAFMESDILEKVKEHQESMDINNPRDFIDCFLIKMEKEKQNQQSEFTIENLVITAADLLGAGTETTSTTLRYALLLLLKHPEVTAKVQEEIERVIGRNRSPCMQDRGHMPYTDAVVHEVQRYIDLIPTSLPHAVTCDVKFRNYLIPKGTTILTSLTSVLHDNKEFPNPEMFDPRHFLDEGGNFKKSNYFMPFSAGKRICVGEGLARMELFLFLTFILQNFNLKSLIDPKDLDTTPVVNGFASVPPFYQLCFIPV
# Sequence of Cytochrome P450 2D6 (Homo sapiens) (P10635 whole entry, looked up): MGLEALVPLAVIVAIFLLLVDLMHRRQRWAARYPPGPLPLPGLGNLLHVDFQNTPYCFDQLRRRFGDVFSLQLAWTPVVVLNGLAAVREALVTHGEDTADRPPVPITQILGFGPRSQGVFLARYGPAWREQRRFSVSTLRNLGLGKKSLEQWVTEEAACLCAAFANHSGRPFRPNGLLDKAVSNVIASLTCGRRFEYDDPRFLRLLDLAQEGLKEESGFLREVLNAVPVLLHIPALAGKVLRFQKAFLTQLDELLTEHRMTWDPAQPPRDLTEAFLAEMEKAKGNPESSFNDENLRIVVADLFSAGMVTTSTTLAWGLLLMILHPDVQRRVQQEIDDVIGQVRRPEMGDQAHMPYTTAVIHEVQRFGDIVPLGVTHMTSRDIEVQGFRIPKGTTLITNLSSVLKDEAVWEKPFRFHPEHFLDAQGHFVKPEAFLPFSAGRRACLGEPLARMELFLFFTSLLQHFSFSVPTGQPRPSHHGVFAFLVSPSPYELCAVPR
# Sequence of Nuclear receptor subfamily 1 group I member 2 (Homo sapiens) (O75469 whole entry, looked up): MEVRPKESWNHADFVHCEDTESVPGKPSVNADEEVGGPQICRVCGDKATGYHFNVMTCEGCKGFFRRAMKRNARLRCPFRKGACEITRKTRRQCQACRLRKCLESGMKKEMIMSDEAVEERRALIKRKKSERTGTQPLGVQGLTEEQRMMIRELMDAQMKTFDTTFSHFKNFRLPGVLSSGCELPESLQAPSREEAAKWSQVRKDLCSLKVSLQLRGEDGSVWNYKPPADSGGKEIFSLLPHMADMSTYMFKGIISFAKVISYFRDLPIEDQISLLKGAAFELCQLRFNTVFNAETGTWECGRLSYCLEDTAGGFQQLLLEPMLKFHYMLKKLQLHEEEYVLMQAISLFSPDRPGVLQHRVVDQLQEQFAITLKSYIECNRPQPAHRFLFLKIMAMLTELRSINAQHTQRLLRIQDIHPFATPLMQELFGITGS
# Sequence of Cytochrome P450 1A2 (Homo sapiens) (P05177 whole entry, looked up): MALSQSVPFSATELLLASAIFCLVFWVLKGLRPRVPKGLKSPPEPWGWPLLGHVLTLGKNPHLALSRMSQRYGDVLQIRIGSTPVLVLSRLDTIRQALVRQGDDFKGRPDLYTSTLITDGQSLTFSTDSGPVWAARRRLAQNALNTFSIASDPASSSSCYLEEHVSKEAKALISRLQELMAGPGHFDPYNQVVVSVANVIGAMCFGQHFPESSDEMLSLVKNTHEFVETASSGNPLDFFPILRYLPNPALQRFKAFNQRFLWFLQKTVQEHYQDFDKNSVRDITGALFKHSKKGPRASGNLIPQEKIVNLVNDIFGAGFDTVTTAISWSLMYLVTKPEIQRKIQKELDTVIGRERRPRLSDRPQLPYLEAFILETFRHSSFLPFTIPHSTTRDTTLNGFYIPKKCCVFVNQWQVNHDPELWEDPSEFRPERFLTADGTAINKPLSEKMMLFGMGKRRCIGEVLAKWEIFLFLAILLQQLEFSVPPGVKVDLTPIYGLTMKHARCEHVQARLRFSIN
# Sequence of Voltage-gated inwardly rectifying potassium channel KCNH2 (Homo sapiens) (Q12809 whole entry, looked up): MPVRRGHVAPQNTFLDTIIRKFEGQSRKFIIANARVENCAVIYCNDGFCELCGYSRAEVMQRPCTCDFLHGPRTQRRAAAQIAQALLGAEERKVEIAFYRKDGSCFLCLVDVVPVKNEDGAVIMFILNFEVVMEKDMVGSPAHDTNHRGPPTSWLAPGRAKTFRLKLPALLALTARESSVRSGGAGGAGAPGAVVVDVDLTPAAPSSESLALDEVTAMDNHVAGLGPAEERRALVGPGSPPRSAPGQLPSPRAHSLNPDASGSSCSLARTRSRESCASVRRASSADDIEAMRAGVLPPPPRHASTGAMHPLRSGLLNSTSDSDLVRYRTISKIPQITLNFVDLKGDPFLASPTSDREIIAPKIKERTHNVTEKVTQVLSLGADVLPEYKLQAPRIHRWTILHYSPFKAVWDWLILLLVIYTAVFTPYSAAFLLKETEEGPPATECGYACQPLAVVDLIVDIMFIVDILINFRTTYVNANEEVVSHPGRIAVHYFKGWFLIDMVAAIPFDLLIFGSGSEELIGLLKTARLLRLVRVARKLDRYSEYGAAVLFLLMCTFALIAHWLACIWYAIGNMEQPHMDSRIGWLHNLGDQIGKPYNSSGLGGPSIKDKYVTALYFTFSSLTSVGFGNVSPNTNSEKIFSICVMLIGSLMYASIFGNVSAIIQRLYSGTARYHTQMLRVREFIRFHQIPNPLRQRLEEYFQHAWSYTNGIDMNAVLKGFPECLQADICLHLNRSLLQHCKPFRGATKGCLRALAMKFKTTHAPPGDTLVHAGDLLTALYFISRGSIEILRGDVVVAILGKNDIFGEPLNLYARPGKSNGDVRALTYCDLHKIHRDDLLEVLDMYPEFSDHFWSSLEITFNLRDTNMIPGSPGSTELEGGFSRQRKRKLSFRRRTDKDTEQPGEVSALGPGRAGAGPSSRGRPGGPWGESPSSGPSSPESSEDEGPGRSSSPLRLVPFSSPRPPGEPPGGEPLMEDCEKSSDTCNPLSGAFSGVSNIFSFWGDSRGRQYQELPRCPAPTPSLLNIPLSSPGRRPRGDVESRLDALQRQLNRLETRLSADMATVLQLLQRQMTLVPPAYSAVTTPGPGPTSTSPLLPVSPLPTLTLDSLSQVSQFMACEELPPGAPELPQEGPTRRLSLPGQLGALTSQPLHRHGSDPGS
structure (smiles),measurement,setting,value
NC(=O)C1CO1 (stereo not drawn),Potency,[1],inactive
same,Potency,[2],inactive
same,Potency,[3],inactive
same,outcome,[4],inactive
same,Potency,[5],inactive
same,Potency,[6],inactive
same,Potency,[7],inactive
same,Potency,[8],inactive
same,Potency,[9],inactive
same,Potency,[10],inactive
same,Potency,[11],inactive
same,Potency,[12],inactive
same,Potency,[13],inactive
same,Potency,[14],inactive
same,Potency,[15],inactive
same,Potency,[16],inactive
same,Potency,[17],inactive
CC1=CC[C@@H](C(C)(C)O)CC1,Potency,[1],inactive
same,Potency,[2],inactive
same,Potency,[3],inactive
same,outcome,[4],inactive
same,Potency,[5],inactive
same,Potency,[6],inactive
same,Potency,[8],inactive
same,Potency,[9],inactive
same,Potency,[10],inactive
same,Potency,[11],inactive
same,Potency,[12],inactive
same,Potency,[13],inactive
same,Potency,[14],inactive
same,Potency,[17],inactive
COc1cc(OC)nc(NC(=O)NS(=O)(=O)Nc2ccccc2C(=O)N(C)C)n1,Potency,[1],inactive
same,Potency,[2],inactive
same,Potency,[3],inactive
same,outcome,[4],inactive
same,Potency,[5],inactive
same,Potency,[6],inactive
same,Potency,[8],inactive
same,Potency,[9],inactive
same,Potency,[10],inactive
same,Potency,[11],inactive
same,Potency,[12],43.3 µM (active)
same,Potency,[14],39.9 µM (active)
same,Potency,[15],31.7 µM (active)
same,Potency,[16],63.3 µM (active)
same,Potency,[17],inactive
CC1(C)[C@H](C(=O)OCc2cccc(Oc3ccccc3)c2)[C@@H]1C=C(Cl)Cl,Potency,[1],inactive
same,Potency,[2],inactive
same,Potency,[3],inactive
same,outcome,[4],inactive
same,Potency,[5],inactive
same,Potency,[6],inactive
same,Potency,[7],inactive
same,Potency,[8],inactive
same,Potency,[9],inactive
same,Potency,[10],inactive
same,Potency,[11],inactive
same,Potency,[12],inactive
same,Potency,[13],inactive
same,Potency,[14],inactive
same,Potency,[15],inactive
same,Potency,[16],inactive
same,Potency,[17],inactive
[Cl][Dy]([Cl])[Cl],Potency,[1],inactive
same,Potency,[2],inactive
same,Potency,[3],inactive
same,outcome,[4],inactive
same,Potency,[5],inactive
same,Potency,[6],inactive
same,Potency,[7],inactive
same,Potency,[8],inactive
same,Potency,[9],inactive
same,Potency,[10],inactive
same,Potency,[11],inactive
same,Potency,[12],inactive
same,Potency,[13],inactive
same,Potency,[14],inactive
same,Potency,[15],inactive
same,Potency,[16],inactive
same,Potency,[17],inactive
COC(=O)c1ccc([N+](=O)[O-])cc1,Potency,[1],inactive
same,Potency,[2],inactive
same,Potency,[3],inactive
same,outcome,[4],inactive
same,Potency,[5],inactive
same,Potency,[6],inactive
same,Potency,[7],inactive
same,Potency,[8],inactive
same,Potency,[9],inactive
same,Potency,[10],inactive
same,Potency,[11],inactive
same,Potency,[12],inactive
same,Potency,[13],inactive
same,Potency,[14],inactive
same,Potency,[15],inactive
same,Potency,[16],17.8 µM (active)
same,Potency,[17],inactive
Cc1ccc(C2OC[C@@H]3OC(c4ccc(C)cc4)O[C@H]([C@H](O)CO)[C@@H]3O2)cc1 (stereo partly drawn),Potency,[1],inactive
same,Potency,[2],inactive
same,Potency,[3],inactive
same,outcome,[4],inactive
same,Potency,[5],inactive
same,Potency,[6],inactive
same,Potency,[8],inactive
same,Potency,[9],inactive
same,Potency,[10],inactive
same,Potency,[11],inactive
same,Potency,[12],inactive
same,Potency,[13],inactive
same,Potency,[14],6.33 µM (active)
same,Potency,[16],inactive
same,Potency,[17],inactive
CCCCCCCCCCCCS(=O)(=O)Cl,"activity change, negative = cytotoxicity",[1],-21.2% [at 19 µM]
same,"viability change, negative = cytotoxic",[2],-0.792% [at 15.8 µM]
same,"activity change, negative = cytotoxicity",[3],19.7% [at 15.8 µM]
same,activation,[4],8.04% [at 15.8 µM]
same,"activity, negative = inhibition",[5],-4.31% [at 10.5 µM]
same,activation,[6],0.0016% [at 11.8 µM]
same,"activity change, negative = cytotoxicity",[7],2.87% [at 19 µM]
same,caspase activation,[8],-0.157% [at 19 µM]
same,"activity change, negative = cytotoxicity",[9],5.87% [at 19 µM]
same,caspase-3/7 activation,[10],-1.07% [at 19 µM]
same,"activity change, negative = cytotoxicity",[11],3.84% [at 19 µM]
same,activation,[12],2.36% [at 19 µM]
same,"activity change, negative = inhibition",[13],-14.2% [at 23.6 µM]
same,"activity change, negative = inhibition",[14],-3.93% [at 23.6 µM]
same,"activity change, negative = inhibition",[15],-14.1% [at 23.6 µM]
same,"activity change, negative = inhibition",[16],5.89% [at 23.6 µM]
same,"activity change, negative = inhibition",[17],1.06% [at 15.8 µM]
C/C=C/C(=O)OCC(C)C,Potency,[1],inactive
same,Potency,[2],inactive
same,Potency,[3],inactive
same,outcome,[4],inactive
same,Potency,[5],inactive
same,Potency,[6],inactive
same,Potency,[7],inactive
same,Potency,[8],inactive
same,Potency,[10],inactive
same,Potency,[11],inactive
same,Potency,[12],inactive
same,Potency,[14],inactive
same,Potency,[15],inactive
same,Potency,[16],inactive
same,Potency,[17],inactive
SC1CCCCC1,Potency,[1],inactive
same,Potency,[2],inactive
same,Potency,[3],inactive
same,outcome,[4],inactive
same,Potency,[5],inactive
same,Potency,[6],inactive
same,Potency,[7],inactive
same,Potency,[8],inactive
same,Potency,[9],inactive
same,Potency,[10],inactive
same,Potency,[11],inactive
same,Potency,[12],inactive
same,Potency,[14],inactive
same,Potency,[15],inactive
same,Potency,[16],inactive
same,Potency,[17],inactive
O=[N+]([O-])c1ccc(CO)cc1,Potency,[1],inactive
same,Potency,[2],inactive
same,Potency,[3],inactive
same,outcome,[4],inactive
same,Potency,[5],inactive
same,Potency,[6],inactive
same,Potency,[8],inactive
same,Potency,[9],inactive
same,Potency,[10],inactive
same,Potency,[11],inactive
same,Potency,[12],inactive
same,Potency,[13],inactive
same,Potency,[14],inactive
same,Potency,[15],inactive
same,Potency,[17],inactive
CO[Si](OC)(c1ccccc1)c1ccccc1,Potency,[1],inactive
same,Potency,[2],inactive
same,Potency,[3],inactive
same,outcome,[4],inactive
same,Potency,[5],inactive
same,Potency,[6],inactive
same,Potency,[7],inactive
same,Potency,[8],inactive
same,Potency,[10],inactive
same,Potency,[11],inactive
same,Potency,[12],34.4 µM (active)
same,Potency,[13],inactive
same,Potency,[14],10 µM (active)
same,Potency,[15],20 µM (active)
same,Potency,[16],inactive
same,Potency,[17],inactive
CCOC(=O)OC(=O)OCC,Potency,[1],inactive
same,Potency,[2],inactive
same,Potency,[3],inactive
same,outcome,[4],inactive
same,Potency,[5],inactive
same,Potency,[6],inactive
same,Potency,[7],inactive
same,Potency,[8],inactive
same,Potency,[9],inactive
same,Potency,[10],inactive
same,Potency,[11],inactive
same,Potency,[12],inactive
same,Potency,[13],inactive
same,Potency,[14],inactive
same,Potency,[15],inactive
same,Potency,[16],inactive
same,Potency,[17],inactive
